Assay results reported in PubChem BioAssay (Tox21).
Results filed as inconclusive are left out. The source made the active and inactive calls. Unless noted, calls follow the shape of the dose curve; as a rule, active = well fitted curve in the direction sought with a large enough effect in the repeat runs; inconclusive = weak or mixed curves; inactive = no such curve, though single readings can be large; an effect the other way counts as inactive or inconclusive.

Experiments:
[1] = qHTS assay to identify small molecule antagonists of the thyroid receptor (TR) signaling pathway - cell viability counter screen (AID 743064); also: nearly all actives have a fitted effect of over 50% in size
Summary of the method: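 Fluorescence from CellTiter-Fluor, added after 23.5 h exposure at 37 °C, reported viability of GH3.TRE-Luc cells co-treated with compound and 1 nM T3. Measured in the same wells as the luciferase TR readout.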

[2] = qHTS assay to identify small molecule antagonists of the thyroid receptor (TR) signaling pathway (AID 743065); also: series mostly up to about 70 µM; nearly all actives have a fitted effect of over 55% in size
Summary of the method: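 GH3.TRE-Luc rat pituitary cells carrying two TR response elements driving luciferase were plated for 4 h, given compound plus 1 nM T3 (final), and incubated 23.5 h at 37 C. ONE-Glo luminescence measured reporter inhibition; CellTiter-Fluor fluorescence tracked cytotoxicity.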

[3] = tested on: thyroid hormone receptor (rat, GH3 cells); experiment: qHTS assay to identify small molecule agonists of the thyroid receptor (TR) signaling pathway (AID 743066; calls by dose curve)
[4] = target: Estrogen receptor (Homo sapiens) (UniProt P03372); experiment: qHTS assay to identify small molecule antagonists of the estrogen receptor alpha (ER-alpha) signaling pathway (AID 743069; active = well fitted curve in the direction sought with a large enough effect in the signal ratio in the repeat runs, not every such curve was filed as active; the % refers to the signal ratio)
Estrogen receptor (Homo sapiens), sequence (P03372 whole entry, looked up): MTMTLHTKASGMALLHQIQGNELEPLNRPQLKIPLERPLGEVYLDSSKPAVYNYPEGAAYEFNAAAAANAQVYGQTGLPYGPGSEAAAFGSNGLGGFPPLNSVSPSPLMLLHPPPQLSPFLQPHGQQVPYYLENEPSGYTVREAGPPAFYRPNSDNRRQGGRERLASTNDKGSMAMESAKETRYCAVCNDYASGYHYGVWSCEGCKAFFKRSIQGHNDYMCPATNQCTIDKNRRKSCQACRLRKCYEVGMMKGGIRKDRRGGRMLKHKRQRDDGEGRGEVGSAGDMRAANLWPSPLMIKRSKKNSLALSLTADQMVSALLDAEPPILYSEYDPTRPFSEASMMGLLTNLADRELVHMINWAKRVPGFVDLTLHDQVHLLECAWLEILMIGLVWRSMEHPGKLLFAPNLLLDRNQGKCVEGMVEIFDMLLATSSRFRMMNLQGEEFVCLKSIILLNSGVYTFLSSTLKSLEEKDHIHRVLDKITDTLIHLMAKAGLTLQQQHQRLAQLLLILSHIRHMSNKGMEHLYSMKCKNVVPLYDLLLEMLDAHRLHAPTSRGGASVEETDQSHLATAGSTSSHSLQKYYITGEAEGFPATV
Summary of the method: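 Estradiol-stimulated ER-alpha-UAS-bla HEK293 cells, 18 hr compound exposure at 37C. LiveBLAzer B/G substrate, 2 hr RT, fluorescence read.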

[5] = qHTS assay to identify small molecule antagonists of the estrogen receptor alpha (ER-alpha) signaling pathway - cell viability counter screen (AID 743074; calls by dose curve;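 also: HEK293 cells carrying ER-alpha-UAS-bla reporter stimulated with 17beta-estradiol; nearly all actives have a fitted effect of over 45% in size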)
[6] = target: Estrogen receptor (Homo sapiens) (UniProt P03372); experiment: qHTS assay to identify small molecule agonists of the estrogen receptor alpha (ER-alpha) signaling pathway (AID 743075; calls by dose curve;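 also: HEK293 GripTite cells with ER-alpha and UAS-driven beta-lactamase reporter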)
[7] = target: Estrogen receptor (Homo sapiens) (UniProt P03372); experiment: qHTS assay to identify small molecule agonists of the estrogen receptor alpha (ER-alpha) signaling pathway using the BG1 cell line (AID 743079); also: nearly all actives have a fitted effect of over 20% in size
[8] = qHTS assay to identify small molecule antagonists of the estrogen receptor alpha (ER-alpha) signaling pathway using the BG1 cell line (AID 743080; calls by dose curve;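 also: BG1 cells stimulated with 17beta-estradiol alongside compound; series mostly up to about 70 µM; nearly all actives have a fitted effect of over 25% in size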)
Summary of the method: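 Readout is ONE-Glo luminescence, taken 30 min at room temperature after reagent addition, preceded by a CellTiter-Fluor viability read; BG1-Luc-4E2 cells had received compound and 17beta-estradiol for 21.5 h at 37 C.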

[9] = qHTS assay to identify small molecule antagonists of the estrogen receptor alpha (ER-alpha) signaling pathway using the BG1 cell line - cell viability counter screen (AID 743081);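 also: compound given together with 17beta-estradiol as the ER stimulus; series mostly up to about 70 µM; nearly all actives have a fitted effect of over 45% in size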
Aromatase (Homo sapiens) = Aromatase (Homo sapiens) (UniProt P11511); experiment: qHTS assay to identify aromatase inhibitors (AID 743083); also: series mostly up to about 70 µM; nearly all actives have a fitted effect of over 55% in size
Aromatase (Homo sapiens), sequence (P11511 whole entry, looked up): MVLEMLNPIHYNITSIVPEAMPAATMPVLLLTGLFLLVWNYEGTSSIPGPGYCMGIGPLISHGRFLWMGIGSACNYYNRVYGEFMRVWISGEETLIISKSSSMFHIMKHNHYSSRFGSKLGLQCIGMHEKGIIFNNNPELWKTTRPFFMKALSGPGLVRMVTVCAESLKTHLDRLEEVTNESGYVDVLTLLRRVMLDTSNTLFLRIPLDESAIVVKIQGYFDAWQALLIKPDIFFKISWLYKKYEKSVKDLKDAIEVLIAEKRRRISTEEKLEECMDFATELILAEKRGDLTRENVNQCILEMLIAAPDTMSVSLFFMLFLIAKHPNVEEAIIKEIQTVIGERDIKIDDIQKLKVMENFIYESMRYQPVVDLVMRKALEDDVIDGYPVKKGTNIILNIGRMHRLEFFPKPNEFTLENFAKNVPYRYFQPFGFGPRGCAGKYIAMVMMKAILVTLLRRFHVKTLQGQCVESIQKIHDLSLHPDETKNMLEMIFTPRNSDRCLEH

[10] = qHTS assay to identify aromatase inhibitors - cell viability counter screen (AID 743084);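 also: cells stimulated with testosterone during compound exposure; nearly all actives have a fitted effect of over 55% in size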
[11] = target: Aryl hydrocarbon receptor (Homo sapiens) (UniProt P35869); experiment: qHTS assay to identify small molecule that activate the aryl hydrocarbon receptor (AhR) signaling pathway (AID 743085); also: nearly all actives have a fitted effect of over 15% in size; also: potency is read from the fitted curve at half-maximal effect;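 as to activation: HG2L7.5c1 human HepG2 liver cells with stably integrated DRE-driven firefly reporter; series mostly up to about 70 µM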
Aryl hydrocarbon receptor (Homo sapiens), sequence (P35869 whole entry, looked up): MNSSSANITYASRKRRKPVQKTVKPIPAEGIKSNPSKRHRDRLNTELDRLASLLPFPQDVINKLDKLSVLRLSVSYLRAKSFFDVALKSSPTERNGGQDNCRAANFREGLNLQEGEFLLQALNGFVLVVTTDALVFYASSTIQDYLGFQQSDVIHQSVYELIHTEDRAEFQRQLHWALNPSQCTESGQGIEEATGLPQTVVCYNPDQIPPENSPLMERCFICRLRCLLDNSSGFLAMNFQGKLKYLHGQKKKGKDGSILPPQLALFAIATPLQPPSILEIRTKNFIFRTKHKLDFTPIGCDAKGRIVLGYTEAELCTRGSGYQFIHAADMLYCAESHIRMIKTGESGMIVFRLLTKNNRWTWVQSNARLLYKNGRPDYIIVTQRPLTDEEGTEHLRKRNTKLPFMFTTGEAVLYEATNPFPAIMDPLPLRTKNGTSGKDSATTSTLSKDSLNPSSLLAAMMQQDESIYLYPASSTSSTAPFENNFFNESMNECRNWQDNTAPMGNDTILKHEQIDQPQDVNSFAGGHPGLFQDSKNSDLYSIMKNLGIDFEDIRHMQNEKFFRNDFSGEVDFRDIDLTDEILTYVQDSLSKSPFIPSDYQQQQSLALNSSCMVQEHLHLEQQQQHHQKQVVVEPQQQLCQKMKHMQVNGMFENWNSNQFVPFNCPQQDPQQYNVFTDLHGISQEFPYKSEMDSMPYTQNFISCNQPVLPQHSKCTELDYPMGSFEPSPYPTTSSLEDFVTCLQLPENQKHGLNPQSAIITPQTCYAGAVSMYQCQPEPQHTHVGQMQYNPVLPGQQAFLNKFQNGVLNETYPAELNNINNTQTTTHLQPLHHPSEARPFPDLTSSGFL
Summary of the method: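 Cell line HG2L7.5c1 (human hepatoma, 20× DRE-luc). Plated, 5 h 37C, compound/DMSO added, 24 h 37C. CellTiter-Fluor 30 min 37C → fluorescence; then ONE-Glo 30 min RT → luminescence.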

[12] = qHTS assay to identify small molecule that activate the aryl hydrocarbon receptor (AhR) signaling pathway - cell viability counter screen (AID 743086);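 also: HepG2 liver cells carrying the AhR DRE luciferase reporter; series mostly up to about 70 µM; nearly all actives have a fitted effect of over 45% in size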
Summary of the method: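 HepG2-AhR-luc (HG2L7.5c1) cells, 4000/well, were preincubated 5 h at 37C, exposed to compound in qHTS format for 24 hr at 37C, then given CellTiter-Fluor for 30 min; viability was read as fluorescence in the reporter wells.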

[13] = target: Peroxisome proliferator-activated receptor gamma (Homo sapiens) (UniProt P37231); experiment: qHTS assay to identify small molecule agonists of the peroxisome proliferator-activated receptor gamma (PPARg) signaling pathway (AID 743094; active = well fitted activation curve with a large enough effect in the signal ratio in the repeat runs, not every such curve was filed as active; the % refers to the signal ratio)
Peroxisome proliferator-activated receptor gamma (Homo sapiens), sequence (P37231 whole entry, looked up): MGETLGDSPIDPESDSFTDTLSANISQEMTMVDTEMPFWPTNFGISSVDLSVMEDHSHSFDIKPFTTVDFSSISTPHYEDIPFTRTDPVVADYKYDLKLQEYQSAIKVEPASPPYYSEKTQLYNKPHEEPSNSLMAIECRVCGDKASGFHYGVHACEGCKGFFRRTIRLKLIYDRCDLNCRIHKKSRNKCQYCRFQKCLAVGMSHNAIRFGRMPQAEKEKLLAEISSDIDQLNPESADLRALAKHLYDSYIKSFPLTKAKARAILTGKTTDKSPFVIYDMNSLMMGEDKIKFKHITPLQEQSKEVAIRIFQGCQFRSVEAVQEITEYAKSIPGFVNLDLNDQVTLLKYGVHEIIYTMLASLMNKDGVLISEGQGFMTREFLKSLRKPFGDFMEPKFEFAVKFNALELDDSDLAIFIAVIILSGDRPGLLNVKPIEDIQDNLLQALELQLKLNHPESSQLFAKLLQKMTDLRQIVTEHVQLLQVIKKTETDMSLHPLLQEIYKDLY
Summary of the method: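 Following 5 h plating at 37C, PPARg-bla HEK293H cells receive compound or DMSO for 17 h; fluorescence intensity is recorded after LiveBLAzer B/G loading for 1 h at room temperature.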

[14] = target: Peroxisome proliferator-activated receptor gamma (Homo sapiens) (UniProt P37231); experiment: qHTS assay to identify small molecule antagonists of the peroxisome proliferator-activated receptor gamma (PPARg) signaling pathway (AID 743191; calls by dose curve; also: series mostly up to about 63 µM; nearly all actives have a fitted effect of over 30% in size)
Summary of the method: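 GeneBLAzer PPARg UAS-bla HEK293H cells carrying a UAS-driven beta-lactamase reporter were plated at 3000 cells/well, preincubated 5 h at 37C, then given compound for 17 h at 37C; LiveBLAzer B/G FRET substrate was read after 1 h at room temperature.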

[15] = qHTS assay to identify small molecule antagonists of the peroxisome proliferator-activated receptor gamma (PPARg) signaling pathway - cell viability counter screen (AID 743194); also: nearly all actives have a fitted effect of over 55% in size
Summary of the method: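 PPARg-UAS-bla HEK293H cells were plated, rested 5 h at 37 C, then treated with compounds plus rosiglitazone (50 nM final) for 17 h at 37 C; viability was then read by CellTiter-Glo luminescence after 30 min at room temperature.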

[16] = qHTS assay for small molecule agonists of the antioxidant response element (ARE) signaling pathway (AID 743202; active = well fitted activation curve with a large enough effect in the signal ratio in the repeat runs, not every such curve was filed as active; the % refers to the signal ratio)
Summary of the method: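 Compounds delivered in DMSO to ARE-bla HepG2 cells (2,000 cells/well, pre-incubated 5 h) and left 16 h at 37 C. LiveBLAzer B/G FRET substrate then added for 2 h at RT before fluorescence reading.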

[17] = qHTS assay for small molecule agonists of the antioxidant response element (ARE) signaling pathway - cell viability counter screen (AID 743203; calls by dose curve; also: nearly all actives have a fitted effect of over 55% in size)
Summary of the method: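 Compounds in DMSO were pinned onto ARE-bla HepG2 cells plated 5 hrs earlier at 2,000 cells/well. Sixteen hours later at 37C/5% CO2, CellTiter-Glo was added and luminescence measured after 30 min at room temperature.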

[18] = qHTS assay for small molecule activators of the heat shock response signaling pathway - cell viability counter screen (AID 743209); also: nearly all actives have a fitted effect of over 50% in size
Summary of the method: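 Counter screen for cytotoxicity in HeLa HSE-bla reporter cells. Treatment was 5 h at 37 C; viability was detected by luminescent ATP assay (CellTiter-Glo) in the same wells as the beta-lactamase read.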

[19] = qHTS assay for small molecule activators of the heat shock response signaling pathway (AID 743210; active = well fitted activation curve with a large enough effect in the signal ratio in the repeat runs, with a control signal flat, not every such curve was filed as active; the % refers to the signal ratio;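 also: HeLa cells with beta-lactamase reporter driven by heat shock elements; series mostly up to about 63 µM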)
Summary of the method: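 Reporter gene assay: HeLa cells stably bearing an HSE-bla construct, compound treatment 5 h at 37 C, LiveBLAzer substrate 2.5 h at RT, fluorescence intensity.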

Measured: Potency

CCc1nccnc1C
inactive: all assays above

CCC(C)N (stereo not given)
not listed: [17]
inactive: all other assays above

COCC(=O)Nc1c(I)c(C(=O)NCC(O)CO)c(I)c(C(=O)N(C)CC(O)CO)c1I (stereo not given)
inactive: all assays above

CCN1CN(CC)CN(CC)C1
inactive: all assays above

F[Si-2](F)(F)(F)(F)F
inactive: all assays above

Cc1cccc(C(=O)O)c1[N+](=O)[O-]
not listed: [16] | [19]
inactive: all other assays above

Nc1cc(C(=O)O)ccc1Cl
not listed: [17]
inactive: all other assays above

CCCCCCCCOC(C)=O
not listed: [19]
inactive: all other assays above

COC(/C=C(\C)CCC=C(C)C)OC
not listed: [16]
inactive: all other assays above

OC[C@@H](O)[C@H](O)[C@@H](O)[C@@H](O)CO
inactive: all assays above

Nc1ccnc(=O)[nH]1
inactive: all assays above

COc1ccc(/C=N/NC(=O)c2ccncc2)cc1OC
active: [11] 2.66 µM
not listed: [17] | [19]
inactive: all other assays above

Cc1nc(C)nc(N2C[C@@H](C)N(c3ccnc([C@@H](C)O)n3)[C@@H](C)C2)n1
not listed: [16]
inactive: all other assays above

CCCCCC1Nc2cc(C(F)(F)F)c(S(N)(=O)=O)cc2S(=O)(=O)N1 (stereo not given)
inactive: all assays above

O=S1(=O)CCCC1
not listed: [18]
inactive: all other assays above
